Measured values from PubChem BioAssay (NCATS).
Several values for one entry are separate records, joined by “and”; a condition that tells them apart may be missing. Equal values may be shown once. Inconclusive results are not listed. Unmarked numbers belong to inactive results. Activity calls are given as the source filed them. Calls follow the shape of the dose curve; as a rule, active = well fitted curve in the direction sought with a large enough effect; inconclusive = small, poorly fitted or top-dose-only effect, or another doubt; inactive = no such curve, though single readings can be large; an effect the other way counts as inactive or inconclusive.

Columns and labels:
[1] = test system: Tov-21-G; experiment: Primary qHTS to identify gynecologic anti-cancer compounds using libraries of approved drugs and bioactive compounds (AID 1345084); conditions: Gynecologic cancer cell panel viability, ATPlite luminescence, 48 h; series mostly up to 57.5 µM; also: nearly all actives have a fitted effect of over 55% in size
In short: (§1)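 Cells, 1,000 per well, were allowed to settle for 16 h at 37 C before compound addition. Five concentrations were tested for 48 h, and viability was read by ATPlite luminescence after 15 min at room temperature.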

[2] = test system: Tov112D; experiment: as above; conditions: Gynecologic cancer cell panel viability, ATPlite luminescence, 48 h; series mostly up to 57.5 µM
In short: as §1

[3] = Drug repurposing screens with cells derived from glioblastoma tumor samples (AID 1345199); conditions: GBM patient neurospheres viability, ATP luminescence, 48 h; also: nearly all actives have a fitted effect of over 40% in size; also: potency is read from the fitted curve at half-maximal effect
In short: (§2)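 Primary testing used CD133+ neurospheres from four GBM patients, seven concentrations, 48 h exposure and ATP-based viability; confirmation added three slower-growing patient lines.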

[4] = test system: astro; experiment: as above; conditions: viability, ATP luminescence, 48 h; series mostly up to 45.9 µM
In short: as §2

[5] = at 20 µM (top of the series), tumour line C
[6] = at 21.2 µM (top of the series), tumour line B
[7] = at 21.2 µM (top of the series), tumour line D
[8] = at 21.3 µM (top of the series), tumour line A
[9] = at 45.9 µM (top of the series), tumour line B
[10] = at 45.9 µM (top of the series), tumour line D
[11] = at 46 µM (top of the series), tumour line A
[12] = at 46.1 µM (top of the series), tumour line C
% is scaled to controls: 0 for no effect and ±100 for the full control effect.

Row | Structure (SMILES) | Potency [1] | Potency [2] | activity, negative = cell killing [3, 5] [%] | activity, negative = cell killing [3, 6] [%] | activity, negative = cell killing [3, 7] [%] | activity, negative = cell killing [3, 8] [%] | Potency [4] | activity, negative = cell killing [3, 9] | activity, negative = cell killing [3, 10] | activity, negative = cell killing [3, 11] [%] | activity, negative = cell killing [3, 12] | Potency ([3]; tumour line A) | activity change, negative = cytotoxicity [1] | activity change, negative = cytotoxicity [2]
1 | COc1ccc(OC)c(C(O)CNC(=O)CN)c1 (stereo not drawn) | inactive | inactive | -8.51 | -10.1 | -7.78 | -30.8 | inactive |  |  |  |  |  |  | 
2 | Cc1onc(-c2c(Cl)cccc2Cl)c1C(=O)N[C@@H]1C(=O)N2[C@@H]1SC(C)(C)[C@@H]2C(=O)O | inactive | inactive |  |  |  |  | inactive | -4.57% | -12.2% | -8.27 | 12.2% |  |  | 
3 | NC[C@H]1O[C@H](O[C@H]2[C@H](O)[C@@H](O[C@H]3O[C@H](CO)[C@@H](O)[C@H](N)[C@H]3O)[C@H](N)C[C@@H]2N)[C@H](N)[C@@H](O)[C@@H]1O | inactive | inactive |  |  |  |  | inactive | -3.08% and -15.5% | -22.4% and -15.3% | -11.7 | -0.491% and -12.3% |  |  | 
4 | COc1cc(OC)cc(OC)c1 | inactive | inactive |  |  |  |  | inactive | -3.53% | 7.76% | -12.5 | -1.01% |  |  | 
5 | CC[C@@H](CO)NCCN[C@@H](CC)CO | inactive | inactive | 12.9 | 2 | -7.59 | -22 | inactive |  |  |  |  |  |  | 
6 | N[C@@H](CCC(=O)N[C@@H](CS)C(=O)NCC(=O)O)C(=O)O | inactive | inactive |  |  |  |  | inactive | -10.5% | -6.47% | -29.7 | 10.6% |  |  | 
7 | CN1[C@@H]2CC[C@H]1CC(OC(=O)c1c[nH]c3ccccc13)C2 (stereo partly drawn) | inactive | inactive |  |  |  |  | inactive | 0.619% | -12.6% |  | 13.1% | 11.2 µM (active) |  | 
8 | C[C@H](O)C(=O)Nc1c(I)c(C(=O)NC(CO)CO)c(I)c(C(=O)NC(CO)CO)c1I | inactive | inactive | 2.37 | -6.73 | -12.3 | -8 | inactive |  |  |  |  |  |  | 
9 | CC[N+](CC)(CCNC(=O)C(=O)NCC[N+](CC)(CC)Cc1ccccc1Cl)Cc1ccccc1Cl | inactive | inactive |  |  |  |  | inactive | -6.34% | -19.6% | -23.4 | 15.3% |  |  | 
10 | CC1(C)O[C@@H]2C[C@H]3[C@@H]4C[C@H](F)C5=CC(=O)C=C[C@]5(C)[C@H]4[C@@H](O)C[C@]3(C)[C@]2(C(=O)CO)O1 | inactive | inactive | 3.76 | 2.57 | -8.48 | 19 | inactive |  |  |  |  |  |  | 
11 | CC(Cc1ccccc1)(NC(=O)CN)c1ccccc1 (stereo not drawn) | inactive | inactive |  |  |  |  | inactive | -9.21% | 3.89% |  | -26.6% | 20 µM (active) |  | 
12 | CCOc1ccc(NC(=O)CC(C)O)cc1 (stereo not drawn) | inactive | inactive |  |  |  |  | inactive | -5.84% | -16.9% | -20.2 | -0.587% |  |  | 
13 | Nc1ccc(/C=C/c2ccc(N)cc2S(=O)(=O)O)c(S(=O)(=O)O)c1 |  |  |  |  |  |  | inactive | -7.96% | -14.3% | -15.5 | -2.52% |  | 0.128% [at 0.462 µM] | 3.4% [at 0.462 µM]
14 | CN(C)CC/C=C1/c2ccccc2COc2ccc(CC(=O)O)cc21 | inactive | inactive |  |  |  |  | inactive | -11.5% | 1.66% | -15.4 | 4.5% |  |  | 
15 | CC(C)NC[C@@H](O)COc1cccc2ccccc12 | inactive | inactive |  |  |  |  | inactive | -11.2% | -22.3% |  | -5.6% | 28.2 µM (active) |  | 
16 | CC(C)(C(=O)c1cccnc1)c1cccnc1 | inactive | inactive | -7.19 | -14.8 | -8.11 | -19.8 | inactive |  |  |  |  |  |  | 
17 | CCN1CCN(c2cc3c(cc2F)c(=O)c(C(=O)O)cn3C2CC2)CC1 | inactive | inactive |  |  |  |  | inactive | 9.67% | -1.9% | -9.98 | 17.2% |  |  | 
18 | C/C=C/c1ccc(OC)cc1 | inactive | inactive |  |  |  |  | inactive | -1.8% | 3.04% | -17.3 | 0.347% |  |  | 
19 | Cc1cccn2c(=O)c(-c3nnn[nH]3)cnc12 | inactive | inactive |  |  |  |  | inactive | -8.75% | -11.1% | -23.8 | -18.6% |  |  | 
